# Unmarked numbers belong to inactive results. Calls of active or inactive are those of the source.
# Test: plasmodial surface anion channel blockers, osmotic lysis – cell-based, P. falciparum Indochina, OD700, 1 h, primary screen (AID 1154)
# Details: P. falciparum Indochina infected RBC osmotic lysis, higher = more signal, called active from +8 up or from −8 down
row,Structure (SMILES),z-score
1,CCOC(=O)C1=CC[C@@H](c2ccc(OC)cc2)N(S(=O)(=O)c2ccc(C)cc2)[C@H]1c1ccc(C)cc1,0.833
2,CCOC(=O)C[C@H]1[C@H](OC(=O)Cc2ccc3c(c2)OCO3)[C@@H](NC(=O)c2ccc3ccccc3n2)c2cc(OCCCO)ccc2N1C(=O)Cc1ccc(OC)cc1,21.8 (active)
3,CC(C)(C)N1CC=CC23O[C@@H]4C=CCOC(=O)[C@@H]4[C@H]2C(=O)N(CCO)[C@@H]3C1=O (stereo partly specified),0.55
4,CCOC(=O)C1=CC[C@@H](c2ccc(OC)cc2)N(S(=O)(=O)c2ccc(C)cc2)[C@H]1CC,2.22
5,COc1ccc(NN2C(C(O)c3ccc(I)cc3)C=CC3C(=O)N(C4CCCCC4)C(=O)C32)cc1 (stereo unspecified),3.84
6,C=CCOC(=O)[C@H]1[C@@H]2C(=O)O[C@@H](c3ccccc3)[C@@H](c3ccccc3)N2[C@@H](c2ccc(OCCOC(=O)[C@@H]3C[C@@H]4C(=O)N[C@@H](CCCC[N+](C)(C)C)C(=O)N4[C@@H]3c3ccc(O)cc3)cc2)[C@]12C(=O)Nc1ccc(I)cc12,-1.03
7,Cc1ccc(S[C@]2(C(=O)NCc3ccccc3)CC(=O)N(Cc3ccccc3C(F)(F)F)[C@@H]2c2ccc(CO)cc2)cc1,0.485
8,CC(C)=CCCC(C)=CC(O)C1C=CC2C(=O)NC(=O)C2N1Nc1ccccn1 (stereo unspecified),0.494
9,O=C1O[C@H](c2ccccc2)[C@H](c2ccccc2)N2[C@H]1[C@@H](C(=O)O)[C@]1(C(=O)Nc3ccc(C#CCCO)cc31)[C@H]2c1ccc(OCCO)cc1,4.88
10,C=CCN1C(=O)[C@@]2(O[C@@H](CCn3cc([C@H](O)c4ccccc4)nn3)[C@H]([Si](C)(C)c3ccc(OC)cc3)[C@H]2C)c2cc(N3C(=O)c4cccc5cccc3c45)ccc21,4.77
11,NC(=O)NCC#Cc1ccc2c(c1)[C@]1(C(=O)N2)[C@H](c2ccc(OCCO)cc2)N2[C@H](c3ccccc3)[C@H](c3ccccc3)OC(=O)[C@H]2[C@@H]1C(=O)O,2.54
12,CO[C@H]1O[C@H](CO)[C@@H](OC(=O)Nc2ccc3c(c2)OCO3)[C@H](OC(=O)Nc2ccccc2-c2ccccc2)[C@H]1OC(=O)Nc1ccccc1-c1ccccc1,2.14
13,CC1CC/C=C\[C@H]2OC34C=CCN(c5ccc6ccccc6c5)C(=O)[C@H]3N(C(C)CO)C(=O)[C@@H]4C2C(=O)O1 (stereo partly specified),0.856
14,COC(=O)[C@@]1(Cc2ccc(OC)cc2)[C@H]2c3cc(C(=O)N4CCCC4)n(Cc4ccc(C(F)(F)F)nc4)c3C[C@H]2CN1C(=O)c1ccccc1,6.38
15,Cc1ccc(C(C)CC(O)C2C=CC3C(=O)N(C)C(=O)C3N2Nc2ccccc2)o1 (stereo unspecified),2.46
16,C=CC[C@@]1(C(=O)N(C)C)N=C(c2ccc(OCCCO)cc2)O[C@@H]1c1ccccc1CN=[N+]=[N-],23.1 (active)
17,COC(=O)[C@@]1(Cc2ccccc2)[C@H]2c3cc(C(=O)N4CCCC4)n(Cc4ccc(OC)c(OC)c4)c3C[C@H]2CN1C(=O)c1ccccc1,1.76
18,N#Cc1ccc(NN2C(C(O)C3CC=CCC3)C=CC3C(=O)N(c4ccccc4)C(=O)C32)cc1 (stereo unspecified),16.9 (active)
19,C=C(C)[C@@H]1CC=C(C(O)C2C=CC3C(=O)N(c4ccccc4)C(=O)C3N2Nc2ccc([N+](=O)[O-])cc2)CC1 (stereo partly specified),5.76
20,COc1ccc([Si](C)(C)[C@H]2[C@H](CCO)O[C@@]3(C(=O)N(Cc4cccc(N(C=O)c5ccccc5)c4)c4ccccc43)[C@@H]2C)cc1,2.24
21,CCCCC(O)C1C=CC2C(=O)N(c3ccccc3)C(=O)C2N1Nc1ccc([N+](=O)[O-])cc1 (stereo unspecified),14.2 (active)
22,COc1ccc([Si](C)(C)[C@@H]2[C@@H](CC(=O)N3CCC[C@H]3CO)O[C@]3(C(=O)N(Cc4ccc(N5CCOC5=O)cc4)c4ccccc43)[C@H]2C)cc1,6.25
23,CC(C)NC(=O)[C@@H]1c2ccccc2C(=O)N(Cc2ccccc2C(F)(F)F)[C@H]1c1ccc(CO)cc1,2.58
24,CCCCCC1=C2CNC(Cc3ccccc3)(C(=O)OC)C=C2C(C)C1=O (stereo unspecified),2.16
25,CN(C)c1ccc(C(O)C2C=CC3C(=O)N(Cc4ccccc4)C(=O)C3N2n2cnnc2)cc1 (stereo unspecified),0.0651
26,O=C(NCC(O)CO)[C@@]1(CCS(=O)(=O)c2ccccc2)N=C(c2ccc(OCCCO)cc2)O[C@H]1c1ccccc1 (stereo partly specified),25.6 (active)

# Source: PubChem BioAssay
